# Laboratory results: ChEMBL document CHEMBL3988442, “University of Dundee, Small-Polar-MMV Screening Library” (2021)
# For some assays here: Results with a measured potency or affinity are listed apart.
# Assays:
# Set-up in all cases: scale not given: direction of the effect not stated beside the values
# [1] = target: Protein translocase subunit SecA (Escherichia coli (strain K12)) (UniProt P10408); assay: Assay to Identify E. coli SecA ATPase Inhibitors; format: functional; settings: 30 µM
# [2] = target: T1, Ubiquitin-activating enzyme e1, putative (Leishmania donovani (strain BPK282A1)) (UniProt E9BSI1); assay: Leishmania donovani Ubiquitin Activating Enzyme (LdE1); format: functional; settings: 30 µM
# T1 sequence (whole entry): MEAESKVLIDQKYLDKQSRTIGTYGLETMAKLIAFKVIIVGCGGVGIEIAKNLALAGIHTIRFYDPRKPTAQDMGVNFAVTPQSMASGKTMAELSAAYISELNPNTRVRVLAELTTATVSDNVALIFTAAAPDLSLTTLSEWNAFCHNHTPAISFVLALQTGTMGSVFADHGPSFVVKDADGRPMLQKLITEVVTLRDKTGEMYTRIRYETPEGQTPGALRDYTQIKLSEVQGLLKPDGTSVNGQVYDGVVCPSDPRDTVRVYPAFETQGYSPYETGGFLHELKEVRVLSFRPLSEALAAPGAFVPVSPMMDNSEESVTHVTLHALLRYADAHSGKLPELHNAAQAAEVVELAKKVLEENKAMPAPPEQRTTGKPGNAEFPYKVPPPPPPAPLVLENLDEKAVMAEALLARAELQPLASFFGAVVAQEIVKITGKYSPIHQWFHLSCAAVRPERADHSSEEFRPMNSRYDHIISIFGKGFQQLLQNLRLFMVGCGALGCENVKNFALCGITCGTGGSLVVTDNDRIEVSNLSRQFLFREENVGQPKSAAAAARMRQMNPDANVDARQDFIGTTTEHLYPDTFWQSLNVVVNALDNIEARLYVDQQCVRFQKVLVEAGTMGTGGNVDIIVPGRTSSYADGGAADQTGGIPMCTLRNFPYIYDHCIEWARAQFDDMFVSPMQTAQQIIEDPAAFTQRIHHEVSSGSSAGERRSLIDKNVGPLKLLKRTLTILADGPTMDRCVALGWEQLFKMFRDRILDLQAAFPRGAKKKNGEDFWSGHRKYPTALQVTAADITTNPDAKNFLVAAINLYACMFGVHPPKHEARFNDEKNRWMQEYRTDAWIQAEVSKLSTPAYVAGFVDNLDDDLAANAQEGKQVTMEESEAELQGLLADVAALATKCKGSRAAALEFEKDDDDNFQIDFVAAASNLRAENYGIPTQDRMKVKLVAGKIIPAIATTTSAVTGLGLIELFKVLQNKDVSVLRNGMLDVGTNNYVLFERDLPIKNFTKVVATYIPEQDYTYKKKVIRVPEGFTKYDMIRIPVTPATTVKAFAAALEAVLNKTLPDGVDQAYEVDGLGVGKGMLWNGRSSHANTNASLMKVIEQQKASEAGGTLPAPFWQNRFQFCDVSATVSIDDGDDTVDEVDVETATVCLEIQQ
# [3] = target: AMP-activated protein kinase, AMPK (Homo sapiens) (UniProt P54646+O43741+P54619+Q9UGJ0+Q9Y478+Q13131+Q9UGI9); assay: AMP-dependent Kinase enzyme assay. An in vitro enzyme assay that detects ADP turnover that is directly proportional to AMPK activity. This uses naive AMPK that is activated during the assay with MK-8722; format: functional; settings: 30 µM
# [4] = target: Sialic acid-binding Ig-like lectin 9 (Homo sapiens) (UniProt Q9Y336); assay: Hs-Siglec9 ALPHAscreen SOP 20170721; settings: 10 µM
# Trypanosoma cruzi = assay: Trypanosoma cruzi phosphomannomutase and mannose-1-phosphate guanylyltransferase assay; format: functional; settings: 10 µM
# [5] = target: T2, Arginase-2, mitochondrial (Homo sapiens) (UniProt P78540); assay: in vitro enzyme assay to detect the production of urea directly proportional to the activity of Arginase II; format: functional; settings: 33.3 µM; further: in the data most compounds retested in dose-response had high values
# T2 sequence (whole entry): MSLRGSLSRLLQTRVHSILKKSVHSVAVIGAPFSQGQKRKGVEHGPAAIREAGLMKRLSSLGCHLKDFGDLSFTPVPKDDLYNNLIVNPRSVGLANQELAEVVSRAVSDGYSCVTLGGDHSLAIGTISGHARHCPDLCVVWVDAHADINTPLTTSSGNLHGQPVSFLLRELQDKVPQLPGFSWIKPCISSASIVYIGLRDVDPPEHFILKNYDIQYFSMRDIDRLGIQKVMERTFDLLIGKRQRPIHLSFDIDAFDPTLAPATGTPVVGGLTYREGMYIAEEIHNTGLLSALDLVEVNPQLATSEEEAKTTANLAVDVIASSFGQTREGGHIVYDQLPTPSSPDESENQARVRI
# [6] = target: T3, Proteasome subunit beta (Trypanosoma cruzi) (UniProt O96673); assay: Trypanosoma cruzi proteasome chymotrypsin-like activity (TcProtChymo) assay.; further: in the data most compounds retested in dose-response had high values; format: functional; settings: 9.37 µM
# T3 sequence (whole entry): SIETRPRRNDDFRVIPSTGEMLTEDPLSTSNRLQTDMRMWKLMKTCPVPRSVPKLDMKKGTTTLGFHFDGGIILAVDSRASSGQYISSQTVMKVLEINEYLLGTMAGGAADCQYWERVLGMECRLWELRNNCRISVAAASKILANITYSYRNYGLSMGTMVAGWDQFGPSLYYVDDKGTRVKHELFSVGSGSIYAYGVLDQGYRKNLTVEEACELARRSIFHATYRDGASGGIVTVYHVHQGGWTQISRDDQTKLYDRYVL
# Homo sapiens = species on record: Homo sapiens; assay: To identify inhibition of the IFN signalling (Jak-Stat) pathway via expression of an eGFP reporter gene under the control of an IFN-stimulated response element (ISRE) containing MxA promoter.; format: functional; settings: 30 µM
# [7] = target: T4, Tyrosyl-tRNA synthetase, putative (Trypanosoma cruzi (strain CL Brener)) (UniProt Q4DSP6); assay: Trypanosoma cruzi tyrosyl tRNA synthetase (TcYRS) _High Tyrosine SOP; format: functional; settings: 30 µM; further: in the data most compounds retested in dose-response had high values
# T4 sequence (whole entry): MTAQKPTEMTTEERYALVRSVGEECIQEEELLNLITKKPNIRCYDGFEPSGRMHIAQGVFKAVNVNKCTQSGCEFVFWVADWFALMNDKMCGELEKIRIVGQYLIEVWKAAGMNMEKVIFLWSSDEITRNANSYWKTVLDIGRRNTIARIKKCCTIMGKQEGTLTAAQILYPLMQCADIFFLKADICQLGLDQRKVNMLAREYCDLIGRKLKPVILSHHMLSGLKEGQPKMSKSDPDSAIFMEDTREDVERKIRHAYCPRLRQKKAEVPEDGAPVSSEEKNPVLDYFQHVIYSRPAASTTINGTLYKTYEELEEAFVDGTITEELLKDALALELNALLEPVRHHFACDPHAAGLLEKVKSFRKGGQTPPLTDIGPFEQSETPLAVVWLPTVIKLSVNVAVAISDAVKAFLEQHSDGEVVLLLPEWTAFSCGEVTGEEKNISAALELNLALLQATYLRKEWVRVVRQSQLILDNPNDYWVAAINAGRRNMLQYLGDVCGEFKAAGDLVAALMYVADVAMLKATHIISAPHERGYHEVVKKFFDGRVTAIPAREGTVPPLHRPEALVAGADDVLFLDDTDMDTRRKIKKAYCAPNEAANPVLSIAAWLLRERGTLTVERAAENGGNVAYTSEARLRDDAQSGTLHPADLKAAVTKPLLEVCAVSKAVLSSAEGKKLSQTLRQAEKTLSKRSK
# [8] = target: T4, Tyrosyl-tRNA synthetase, putative (Trypanosoma cruzi (strain CL Brener)); assay: Trypanosoma cruzi tyrosyl tRNA synthetase (TcYRS) SOP; format: functional; settings: 30 µM
# [9] = target: Chromo domain-containing protein 1 (Saccharomyces cerevisiae (strain ATCC 204508 / S288c) (Baker's yeast)) (UniProt P32657); assay: ScCHD-1 Enzyme Inhibition Assay; format: functional; settings: 30 µM; further: in the data most compounds retested in dose-response had high values
# Sequence of Chromo domain-containing protein 1 (Saccharomyces cerevisiae (strain ATCC 204508 / S288c) (Baker's yeast)) (P32657 whole entry, the tested form may be a part): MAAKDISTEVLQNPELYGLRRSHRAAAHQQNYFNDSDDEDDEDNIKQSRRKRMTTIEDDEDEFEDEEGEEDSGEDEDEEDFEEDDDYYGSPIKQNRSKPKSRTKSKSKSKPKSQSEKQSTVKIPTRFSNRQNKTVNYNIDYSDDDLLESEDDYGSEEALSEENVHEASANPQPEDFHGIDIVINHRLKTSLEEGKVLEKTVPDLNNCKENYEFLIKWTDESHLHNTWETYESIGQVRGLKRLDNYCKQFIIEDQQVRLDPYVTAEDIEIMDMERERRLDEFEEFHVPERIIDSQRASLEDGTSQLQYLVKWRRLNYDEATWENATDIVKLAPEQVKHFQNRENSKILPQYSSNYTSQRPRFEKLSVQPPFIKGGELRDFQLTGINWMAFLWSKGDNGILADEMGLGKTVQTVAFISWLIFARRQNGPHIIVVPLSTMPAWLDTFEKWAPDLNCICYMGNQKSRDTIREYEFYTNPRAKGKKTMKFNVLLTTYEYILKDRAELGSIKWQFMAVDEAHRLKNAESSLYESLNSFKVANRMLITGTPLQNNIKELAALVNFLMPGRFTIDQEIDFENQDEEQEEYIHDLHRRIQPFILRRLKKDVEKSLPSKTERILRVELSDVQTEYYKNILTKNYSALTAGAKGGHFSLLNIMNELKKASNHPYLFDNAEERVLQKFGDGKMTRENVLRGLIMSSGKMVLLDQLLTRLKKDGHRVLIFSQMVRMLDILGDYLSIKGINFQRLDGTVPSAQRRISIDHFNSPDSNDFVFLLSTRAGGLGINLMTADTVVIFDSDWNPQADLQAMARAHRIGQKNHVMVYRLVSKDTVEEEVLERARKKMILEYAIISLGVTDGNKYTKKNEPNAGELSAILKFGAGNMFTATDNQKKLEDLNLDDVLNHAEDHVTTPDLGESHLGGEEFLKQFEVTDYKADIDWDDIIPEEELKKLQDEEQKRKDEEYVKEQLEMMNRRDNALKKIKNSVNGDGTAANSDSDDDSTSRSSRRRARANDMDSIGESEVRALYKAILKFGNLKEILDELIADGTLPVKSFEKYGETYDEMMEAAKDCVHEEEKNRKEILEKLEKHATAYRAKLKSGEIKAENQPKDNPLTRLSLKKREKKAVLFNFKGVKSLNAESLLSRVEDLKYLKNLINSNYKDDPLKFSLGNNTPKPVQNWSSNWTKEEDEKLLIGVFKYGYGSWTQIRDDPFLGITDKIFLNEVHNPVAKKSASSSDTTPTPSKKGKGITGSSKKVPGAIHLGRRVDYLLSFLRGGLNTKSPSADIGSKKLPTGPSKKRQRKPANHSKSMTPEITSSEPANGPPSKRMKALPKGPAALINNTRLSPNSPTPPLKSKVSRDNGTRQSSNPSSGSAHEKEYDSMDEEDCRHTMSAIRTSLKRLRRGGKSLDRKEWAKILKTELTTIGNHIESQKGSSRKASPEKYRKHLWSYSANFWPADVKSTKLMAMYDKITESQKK
# Sequence of Sialic acid-binding Ig-like lectin 9 (Homo sapiens) (Q9Y336 whole entry): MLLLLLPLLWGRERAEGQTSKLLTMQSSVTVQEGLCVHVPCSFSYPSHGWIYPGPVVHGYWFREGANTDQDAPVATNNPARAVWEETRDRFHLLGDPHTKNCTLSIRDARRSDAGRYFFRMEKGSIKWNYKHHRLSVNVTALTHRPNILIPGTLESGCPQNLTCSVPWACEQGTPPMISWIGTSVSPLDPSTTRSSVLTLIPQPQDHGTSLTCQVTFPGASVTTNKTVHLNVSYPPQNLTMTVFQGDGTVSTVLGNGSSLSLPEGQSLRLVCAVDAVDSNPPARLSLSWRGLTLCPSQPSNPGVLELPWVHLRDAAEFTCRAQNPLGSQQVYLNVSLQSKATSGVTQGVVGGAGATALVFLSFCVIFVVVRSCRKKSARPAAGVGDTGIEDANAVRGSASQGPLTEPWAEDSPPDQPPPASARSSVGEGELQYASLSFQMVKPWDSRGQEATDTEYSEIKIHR
# Sequence of Protein translocase subunit SecA (Escherichia coli (strain K12)) (P10408 whole entry): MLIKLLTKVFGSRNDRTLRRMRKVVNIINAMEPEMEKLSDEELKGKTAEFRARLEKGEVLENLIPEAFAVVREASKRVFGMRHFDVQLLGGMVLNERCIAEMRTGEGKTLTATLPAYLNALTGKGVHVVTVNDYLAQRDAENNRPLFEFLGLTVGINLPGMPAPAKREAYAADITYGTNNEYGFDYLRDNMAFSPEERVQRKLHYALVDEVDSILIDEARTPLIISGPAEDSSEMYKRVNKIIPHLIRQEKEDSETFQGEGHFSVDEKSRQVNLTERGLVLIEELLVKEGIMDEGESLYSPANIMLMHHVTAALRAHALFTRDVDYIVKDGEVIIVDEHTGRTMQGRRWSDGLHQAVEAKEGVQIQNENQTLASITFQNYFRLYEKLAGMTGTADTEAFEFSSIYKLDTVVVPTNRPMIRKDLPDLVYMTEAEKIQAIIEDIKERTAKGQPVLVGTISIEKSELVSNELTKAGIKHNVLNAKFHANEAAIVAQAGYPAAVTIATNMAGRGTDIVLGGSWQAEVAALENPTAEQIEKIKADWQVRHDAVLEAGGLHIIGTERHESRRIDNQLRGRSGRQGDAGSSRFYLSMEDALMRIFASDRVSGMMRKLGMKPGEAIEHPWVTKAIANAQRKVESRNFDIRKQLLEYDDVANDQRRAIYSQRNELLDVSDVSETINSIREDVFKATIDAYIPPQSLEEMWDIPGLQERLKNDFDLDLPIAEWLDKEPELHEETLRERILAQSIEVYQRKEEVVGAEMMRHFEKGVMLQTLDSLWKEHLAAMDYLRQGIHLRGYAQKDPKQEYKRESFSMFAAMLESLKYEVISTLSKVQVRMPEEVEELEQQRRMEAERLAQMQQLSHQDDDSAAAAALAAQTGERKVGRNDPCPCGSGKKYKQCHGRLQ
Compound,Percent Effect [1] [%],Percent Effect [2] [%],Percent Effect [3] [%],Percent Effect [4] [%],Percent Effect (Trypanosoma cruzi) [%],Percent Effect [5] [%],Percent Effect [6] [%],Percent Effect (Homo sapiens) [%],Percent Effect [7] [%],Percent Effect [8] [%],Percent Effect [9] [%]
O=S1(=O)c2ccccc2C2(CCN(Cc3ccccc3)C2)N1CC1CC1 (configuration not stated),-1.03,0,12.2,4.58,1.18,2.1,-0.264,32.1,3.19,3.85,2.59
CC(C)c1nc(C2CCCN2CC(=O)N2CCc3ccccc32)no1 (configuration not stated),-3.88,-7.89,5.96,5.77,-2.82,-1.15,-2.51,-0.0405,-3.43,-4.88,6.73
COC(=O)c1cccn1C1CCN(C(=O)c2cc(F)ccc2F)CC1,-4.16,13,1.19,0.495,4.87,-6.76,3.04,19.8,5.83,14.6,-9.49
CCN(c1ccc(C(=O)N2CCCC(C)C2)cc1)S(=O)(=O)CC (configuration not stated),-1.59,-4.17,8.62,-2.11,0.0972,-3.09,9.3,23.2,-2.1,-7.69,1.02
CNc1nc2c(s1)C(c1cccc(F)c1F)CC(=O)N2 (configuration not stated),-2.38,13.2,-61.3,-2.61,0.876,4.73,18.9,7.67,-11.7,-13,-8.74
CC(C)c1noc(C(C)N2CCN(Cc3ccsc3)CC2)n1 (configuration not stated),-4.95,7.89,-4.06,-4.87,-3.46,3.6,-2.45,-18.3,4.43,3.7,4.12
COCCOc1ccc(NC(=O)C2CC(=O)N(C)C2)cn1 (configuration not stated),0.0993,12.7,-16.4,-3.76,-5.95,6.46,1.06,23.3,1.48,11.4,-5.38
Cc1cccc(-c2ccc(C(=O)NCC(C)(C)C(N)=O)c(=O)[nH]2)c1,-5.4,2.7,-7.65,17.1,2.92,-2.81,5.41,0.882,-0.493,11.1,-14.8
Cc1nc(CCNC(=O)C2CC(=O)N(C(C)(C)C)C2)sc1C (configuration not stated),-4.83,0,-1.25,5.84,-1.19,-3.59,8.82,-0.947,5.21,11.1,-3.8
O=C1CC2(CCN(CC3CC3)C2)CN1c1cccc(F)c1 (configuration not stated),-0.129,10.8,-7.34,0.348,-3.81,1.24,4.38,-6.1,3.23,11.1,-0.923
Cn1c(Nc2cn[nH]c2)c(C#N)c(=O)n(C)c1=O,-7.22,5.41,-1.11,-6.81,-8.31,-1.74,14.3,-8.26,-3.23,1.24,-4.94
Cc1csc(C2CCCCN2C(=O)CN(C)Cc2ccccc2)n1 (configuration not stated),-1.2,-1.27,11,7.48,-1.33,3.23,0.515,-0.936,1.04,2.53,7.65
CC(C)c1nc(CN2CCCCC2)cs1,-4.24,-5.2,15.4,0.118,-0.686,-0.632,-1.54,47.1,-2.86,-2.35,0.144
COCc1cnc2n1CCN(C(=O)C1=CCCCC1)C2C (configuration not stated),2.94,17.3,-3.72,-2.8,-1.77,-16.7,15.5,33,3.17,12.8,-8.38
Cc1cccc(CN2CCc3c(nc(N4CCCCC4C)[nH]c3=O)C2)n1 (configuration not stated),-3.88,4.05,13,7.92,-3.36,0.232,9.36,13.8,7.53,9.09,2.2
O=C(CN1CCCCC1Cn1cncn1)NCCC1=CCCCC1 (configuration not stated),-9.27,7.59,-1.31,4.8,-2.55,-0.76,-4.5,30.9,2.46,-3.8,-6.11
O=C(NCCN1CCCCC1)c1nc(-c2ccc3cc[nH]c3c2)no1,-1.02,25.3,-7.25,3.61,4.71,-4.75,20.5,-13.4,4.23,12.8,-6.27
O=c1nc(SCc2ccncc2)c2c(n1CCO)CCCC2,-0.843,16.4,-2.68,11.4,3.92,19.6,21.8,19.8,3.23,7.5,-7.55
CC[C@@]1(O)CCN(C(=O)c2ccc(SC)cc2)C[C@H]1O,-4.3,4.17,0.43,1.71,6.9,-0.442,10.9,3.45,4.21,5.13,-3.41
Cc1ccc(NC(=O)N2CCOC(C)C2)cc1Cl (configuration not stated),-0.48,16.4,-5.38,4.84,2.58,-6.39,26.6,10.5,7.29,21,-3.19
COCC1Cn2nnc(-c3cnn(C)c3)c2CN1Cc1ccco1 (configuration not stated),-2.03,2.7,-7.24,5.87,1.37,23.8,9.72,-17.4,11.9,15.8,-5.92
O=C(C1CCCC1)N1CCN(Cc2nc(-c3ccco3)no2)CC1,-5.54,13.5,-5.37,16,3.99,-1.29,3.23,19.1,4.95,15.8,-4.84
